A short description of experiment [1]: inhibitors of TNFa-induced NFkB p65 translocation, primary screen, imaging, HUVEC, MLSMR starter and 10KST1 sets (AID 438;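 active = inhibition above 20% together with a positive visual image hit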;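 note: compound added about 3h40 before a 20 min TNFalpha stimulation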;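 for inhibition: signal is the nuclear over cytoplasmic p65 intensity ratio per well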). To be noted: HUVEC TNFa-induced p65 nuclear translocation; cell count: measured here: nuclei count (cytotoxicity indicator), at 2.08 µM; inhibition: at 2 µM, stronger effect = higher value, 0% TNFa-plus-vehicle, 100% no-TNFa wells.
Experiment [2] is described as follows: reduction of polyQ htt aggregates in cells – imaging, exon1htt(103Q)mCFP cells, high-content imaging, primary screen (AID 483;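 active = visual image review flags a hit and inhibition of aggregation exceeds 20%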;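 note: compound exposure lasted 3 days before fixation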;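 for nuclei count: percent of the per-plate median nuclei count of sample wells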). The settings on record: exon1htt(103Q)mCFP cell line, aggregate imaging, at 2 µM; inhibition of aggregation: stronger effect = higher value; nuclei count: measured here: cell count, toxicity.
Experiment [3] is described as follows: endothelial E-selectin expression blockers – imaging, HUVEC, immunofluorescence, MLSMR starter and 10KST1 sets, primary screen (AID 487;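 active = visually confirmed hit in the image check and inhibition above 20%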;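 for inhibition: signal is fraction of cell area covered by stained E-selectin grains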;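 for nuclei count: 100% = median nuclei count of all wells on the same plate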). To be noted: HUVEC TNFalpha-induced E-selectin immunofluorescence imaging, at 2 µM; inhibition: stronger effect = higher value; nuclei count: measured here: cell number, toxicity.
For experiment [4], the target named is Voltage-gated potassium channel subunit beta-2 (Rattus norvegicus) (UniProt P62483). Nature of the experiment: inhibitors of rat Kvbeta2 reductase activity – biochemical, NADPH fluorescence, primary screen (AID 622;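 active = fluorescence slope higher than the sample average by over 3 SD, cut at about -0.22 in these data, passing the limit was not always enough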;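 note: slope of raw intensity against log time taken from 70 to 1610 s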). The settings on record: recombinant KvBeta, 4-cyanobenzaldehyde reduction, at 10 µM, stronger effect = higher value.
Experiment [5] has the same target. Kind of experiment: enhancers of rat Kvbeta2 NADPH turnover – biochemical, NADPH fluorescence, primary screen (AID 623;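 active = NADPH fluorescence slope more negative than the mean of all samples by about 3 SD, 99.7% confidence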;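 note: fluorescence intensity change per second fitted from 20 to 320 s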). The settings on record: Recombinant KvBeta, NADPH fluorescence decrease slope, 10 min; at 10 µM; stronger effect = lower value.
The target of experiment [6] is Alpha-2C adrenergic receptor (Homo sapiens) (UniProt P18825). Kind of experiment: compounds altering alpha2C-coupled GIRK flux – cell-based, HEK293 alpha2C/GIRK1/2, thallium flux, primary screen (AID 624;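 active = fluorescence slope after compound addition differing from the mean of all screened samples at 99.7% confidence, in either direction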;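 note: slope of fluorescence ratio to pre-addition baseline per second over 15 to 24 s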). The settings on record: thallium flux BTC fluorescence, at 10 µM, actives lie on both sides.
The nature of experiment [7]: blockers of RIG-like receptor reporter activation – cell-based, Sendai virus stimulus, luciferase, 10K MLSCN set, TLR/RLR signaling modifier project, primary screen (AID 602276).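 Note: firefly luciferase from ISG56 promoter only with Renilla not read in this screen; 0% = Sendai virus plus DMSO and 100% = medium plus DMSO without virus.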 To be noted: HEK293 RL24 IRF3 luciferase reporter, at 10 µM, stronger effect = higher value. Background: In a reporter assay the amount or activity of a reporter protein is the signal.
Experiment [8] in a line: TLR3 IRF3 reporter activation blockers – cell-based, poly I:C stimulus, luciferase, 10K MLSCN set, primary screen (AID 602277;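 active = inhibition of the reporter signal at or above 50%; inactive = inhibition below 50%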). To be noted: HEK293-TLR3 RL24 IRF3 luciferase reporter, at 10 µM, stronger effect = higher value.

These results are taken from PubChem BioAssay.

Molecules are shown by their SMILES. Activity calls are given as the source filed them.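 Rule for the calls, unless noted: active = inhibition at or above 50% at 10 µM; inactive = inhibition below 50%.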

Chain of Alpha-2C adrenergic receptor (Homo sapiens) (P18825 whole entry, looked up): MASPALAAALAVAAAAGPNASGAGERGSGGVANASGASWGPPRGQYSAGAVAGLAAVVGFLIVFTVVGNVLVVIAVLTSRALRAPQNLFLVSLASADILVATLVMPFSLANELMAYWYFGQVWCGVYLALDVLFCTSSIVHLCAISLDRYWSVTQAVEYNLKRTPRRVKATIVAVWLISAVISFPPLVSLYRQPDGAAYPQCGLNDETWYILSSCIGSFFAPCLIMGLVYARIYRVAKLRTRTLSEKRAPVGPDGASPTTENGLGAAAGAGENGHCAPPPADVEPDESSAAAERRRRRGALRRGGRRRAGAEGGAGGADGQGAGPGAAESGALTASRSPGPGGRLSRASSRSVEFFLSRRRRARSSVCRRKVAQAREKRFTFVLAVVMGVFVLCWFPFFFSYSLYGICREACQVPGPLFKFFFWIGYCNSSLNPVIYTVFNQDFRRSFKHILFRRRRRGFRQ
Chain of Voltage-gated potassium channel subunit beta-2 (Rattus norvegicus) (P62483 whole entry, looked up): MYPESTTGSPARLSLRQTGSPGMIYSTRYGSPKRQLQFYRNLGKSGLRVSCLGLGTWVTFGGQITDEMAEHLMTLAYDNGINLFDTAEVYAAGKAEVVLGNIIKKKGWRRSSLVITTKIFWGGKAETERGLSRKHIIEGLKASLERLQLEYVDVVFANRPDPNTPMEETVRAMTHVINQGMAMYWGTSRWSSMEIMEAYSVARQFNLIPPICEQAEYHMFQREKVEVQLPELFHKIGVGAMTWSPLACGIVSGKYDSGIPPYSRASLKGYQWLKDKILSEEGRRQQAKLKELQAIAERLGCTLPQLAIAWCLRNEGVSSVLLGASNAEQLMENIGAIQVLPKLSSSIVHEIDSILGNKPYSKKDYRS

For `O=C1CCn2nc(-c3ccc(Cl)cc3)cc2N1`, the cell count in experiment [1] was 557. The inhibition in experiment [1] is -0.5% (inactive); in experiment [3], -66.1% (inactive); in experiment [7], -20.1% (inactive); in experiment [8], -53% (inactive). For the same compound, the inhibition of aggregation in experiment [2] was -106% (inactive). The nuclei count in experiment [2] is 1.2%; in experiment [3], 118%. The fluorescence slope in experiment [4] is -0.601 (inactive). Further, the NADPH fluorescence slope in experiment [5] is -3.8e-05 (inactive). Also, the slope in experiment [6] was 0.00658 (inactive).
For the compound `COC(=O)c1[nH]c2ccc(C)cc2c1NC(=O)CN1CCCc2ccccc21`, in experiment [1], the cell count was 408. Further, the inhibition was 3.1% (inactive) in experiment [1], -29.9% (inactive) in experiment [3], 21.5% (inactive) in experiment [7] and 12% (inactive) in experiment [8]. Also, in experiment [2], the inhibition of aggregation was 21.6% (inactive). The nuclei count turned out to be 83.4% in experiment [2] and 106% in experiment [3]. Moreover, the fluorescence slope in experiment [4] is -0.39 (inactive). In addition, in experiment [5], the NADPH fluorescence slope is -4.8e-05 (inactive). In addition, the slope in experiment [6] is 0.00333 (inactive).
Take `COc1ccc(C2C(C(=O)N3CCC(C)CC3)c3ccccc3C(=O)N2C)cc1` (centres undefined): in experiment [1], the cell count came out at 475. Also, the inhibition in experiment [1] is -3.8% (inactive); in experiment [3], -17.4% (inactive); in experiment [7], -9.25% (inactive); in experiment [8] it was 12.2% (inactive). In experiment [2], the inhibition of aggregation is 12.4% (inactive). Moreover, the nuclei count in experiment [2] stood at 91.5%; in experiment [3], 101%. In experiment [4], the fluorescence slope is -0.54 (inactive). Also, the NADPH fluorescence slope in experiment [5] is -1.3e-05 (inactive). In addition, the slope in experiment [6] was 0.00505 (inactive).
On to `COc1ccc(NC(=O)COc2ccccc2)c(OC)c1`, for which the cell count in experiment [1] was 404. Also, the inhibition in experiment [1] is 8.8% (inactive); in experiment [3] it was 1.1% (inactive); in experiment [7] it was -32.8% (inactive); in experiment [8], -89.1% (inactive). In addition, in experiment [2], the inhibition of aggregation is -15.2% (inactive). Further, the nuclei count in experiment [2] turned out to be 106%; in experiment [3], 108%. Besides, the fluorescence slope in experiment [4] is -0.418 (inactive). Besides, the NADPH fluorescence slope in experiment [5] was -4.6e-05 (inactive). Besides, the slope in experiment [6] is 0.00449 (inactive).
In the case of `O=S(=O)(NC1CCCCC1NS(=O)(=O)c1ccc(F)cc1)c1ccc(F)cc1` (centres undefined), the cell count in experiment [1] was 334. Moreover, the inhibition in experiment [1] is 5.3% (inactive); in experiment [3], 5.1% (inactive); in experiment [7], 21.4% (inactive); in experiment [8], 26.6% (inactive). In experiment [2], the inhibition of aggregation was -1.8% (inactive). Further, the nuclei count came to 101% in experiment [2] and 112% in experiment [3]. In addition, the fluorescence slope in experiment [4] was -0.503 (inactive). For the same compound, the NADPH fluorescence slope in experiment [5] is -3.7e-06 (inactive). Besides, in experiment [6], the slope is 0.00507 (inactive).
Take `CCn1c(=O)c2cc(S(=O)(=O)NCc3ccccc3)ccc2n(CC)c1=O`: the cell count in experiment [1] came to 404. Also, the inhibition was -2.3% (inactive) in experiment [1], 0.2% (inactive) in experiment [3], 11.6% (inactive) in experiment [7] and 3.23% (inactive) in experiment [8]. Also, the inhibition of aggregation in experiment [2] was -3.8% (inactive). In addition, the results for the nuclei count in experiment [2] and in experiment [3] were 104% and 126%, respectively. The fluorescence slope in experiment [4] is -0.573 (inactive). In addition, the NADPH fluorescence slope in experiment [5] was 1.7e-05 (inactive). Besides, the slope in experiment [6] is 0.00625 (inactive).
Consider `COc1cc(C(=O)N2CCC(NC(=O)C(Cc3ccc(C)cc3)NC(C)=O)CC2)cc(OC)c1OC` (centres undefined), for which the cell count in experiment [1] worked out at 666. Further, the inhibition is -6.1% (inactive) in experiment [1], 5.2% (inactive) in experiment [3], 1.73% (inactive) in experiment [7] and 24.4% (inactive) in experiment [8]. Also, the inhibition of aggregation in experiment [2] is 22.1% (inactive). The nuclei count in experiment [2] came out at 56.4%; in experiment [3] it was 127%. Also, the fluorescence slope in experiment [4] was -0.478 (inactive). The NADPH fluorescence slope in experiment [5] was -4.4e-05 (inactive). In addition, in experiment [6], the slope was 0.00562 (inactive).
As for `COc1ccc(NC(=O)C2CCCN2S(=O)(=O)c2cccc3cccnc23)c(OC)c1` (centres undefined), the cell count in experiment [1] is 645. Moreover, the inhibition was -8.6% (inactive) in experiment [1], -59.6% (inactive) in experiment [3], 1.34% (inactive) in experiment [7] and 38.4% (inactive) in experiment [8]. Moreover, the inhibition of aggregation in experiment [2] was 2.8% (inactive). The nuclei count was 77.7% in experiment [2] and 103% in experiment [3]. In addition, in experiment [4], the fluorescence slope was -0.626 (inactive). In experiment [5], the NADPH fluorescence slope is 2.3e-06 (inactive). Also, in experiment [6], the slope is 0.00652 (inactive).
For `c1ccc(-c2nnc(CSc3nncs3)o2)cc1`, the cell count in experiment [1] was 322. The inhibition was 16.3% (inactive) in experiment [1], -49.2% (inactive) in experiment [3], -21.1% (inactive) in experiment [7] and -78.9% (inactive) in experiment [8]. Further, the inhibition of aggregation in experiment [2] is -19% (inactive). The nuclei count in experiment [2] was found to be 110%; in experiment [3], 106%. In experiment [4], the fluorescence slope was -0.402 (inactive). In experiment [5], the NADPH fluorescence slope is -2e-05 (inactive). Also, in experiment [6], the slope was 0.00275 (inactive).
Consider `O=C(O)c1cccc(NC(=O)C23CC4CC(C2)CC(n2cnc(Cl)n2)(C4)C3)c1`, for which, in experiment [1], the cell count came to 571. Further, the inhibition in experiment [1] was -24.4% (inactive); in experiment [3] it was -14.3% (inactive); in experiment [7], 9.34% (inactive); in experiment [8], 17.3% (inactive). Besides, the inhibition of aggregation in experiment [2] was -15.8% (inactive). The nuclei count in experiment [2] turned out to be 108%; in experiment [3] it was 115%. In addition, the fluorescence slope in experiment [4] was -0.506 (inactive). Also, in experiment [5], the NADPH fluorescence slope was -1.2e-05 (inactive). Besides, the slope in experiment [6] was 0.00606 (inactive).
Take `CCN1C(=O)C(C(=O)Nc2ccc(OC)cc2)C2CC1(C)Oc1ccccc12` (centres undefined): the cell count in experiment [1] was found to be 489. In addition, the inhibition in experiment [1] is 4.3% (inactive); in experiment [3] it was -4.8% (inactive); in experiment [7], -34.3% (inactive); in experiment [8] it was -51.5% (inactive). Moreover, the inhibition of aggregation in experiment [2] is -2% (inactive). In addition, the nuclei count in experiment [2] stood at 104%; in experiment [3] it was 102%. Further, in experiment [4], the fluorescence slope is -0.305 (inactive). The NADPH fluorescence slope in experiment [5] was -5.8e-05 (inactive). The slope in experiment [6] was 0.0052 (inactive).
In the case of `CCOC(=O)c1ccc(NC(=O)CSC2=NC(=O)C(CC)C(=O)N2)cc1` (centres undefined), the cell count in experiment [1] is 534. Besides, the inhibition in experiment [1] is -20.1% (inactive); in experiment [3] it was -104% (inactive); in experiment [7], -3.93% (inactive); in experiment [8] it was -17% (inactive). In addition, the inhibition of aggregation in experiment [2] is -43.6% (inactive). The nuclei count in experiment [2] was 83.8%; in experiment [3], 102%. Further, the fluorescence slope in experiment [4] is -0.569 (inactive). In experiment [5], the NADPH fluorescence slope was 2.6e-05 (inactive). The slope in experiment [6] is 0.00682 (inactive).
Regarding `CCOC(=O)c1ccccc1NC(=O)N1CCn2c(C)ccc2C1CC` (centres undefined), the cell count in experiment [1] turned out to be 383. Also, the inhibition is 2.8% (inactive) in experiment [1], -50.1% (inactive) in experiment [3], -0.392% (inactive) in experiment [7] and 8.3% (inactive) in experiment [8]. Further, the inhibition of aggregation in experiment [2] is -42% (inactive). For the same compound, the nuclei count in experiment [2] was found to be 105%; in experiment [3], 110%. Moreover, in experiment [4], the fluorescence slope is -0.579 (inactive). In experiment [5], the NADPH fluorescence slope was -3.2e-05 (inactive). Besides, in experiment [6], the slope is 0.00545 (inactive).
Regarding `CN(Cc1ccco1)C(=O)Cn1c(=O)oc2cc(S(=O)(=O)NCc3ccccc3)ccc21`, the cell count in experiment [1] is 924. Moreover, the inhibition in experiment [1] is 2.8% (inactive); in experiment [3] it was -17.8% (inactive); in experiment [7], 13.5% (inactive); in experiment [8], 10.8% (inactive). For the same compound, the inhibition of aggregation in experiment [2] was 20.1% (inactive). The results for the nuclei count in experiment [2] and in experiment [3] were 104% and 96.6%, respectively. In addition, in experiment [4], the fluorescence slope is -0.55 (inactive). For the same compound, the NADPH fluorescence slope in experiment [5] was 2.5e-05 (inactive). Also, the slope in experiment [6] is 0.00749 (inactive).

Broadly, the inhibition is the change of the read-out against control, counted positive when it falls.
